An excerpt weighted towards active compounds, which were near 3.2% of everything screened.
12-hLO inh: 12-hLO (ALOX12) enzyme inhibition | AID 1452 | Potency, µM (highest dose often 57.1 µM), inactives show at the top dose activity change, negative = inhibition, hits mostly inhibitors | purified 12-hLO, xylenol orange hydroperoxide absorbance | P18054 | actives 0.12% (n = 150,000); note: potency is the fitted concentration of half-maximal effect; nearly all actives have a fitted effect of over 55% in size
Target sequence (P18054 whole entry, looked up): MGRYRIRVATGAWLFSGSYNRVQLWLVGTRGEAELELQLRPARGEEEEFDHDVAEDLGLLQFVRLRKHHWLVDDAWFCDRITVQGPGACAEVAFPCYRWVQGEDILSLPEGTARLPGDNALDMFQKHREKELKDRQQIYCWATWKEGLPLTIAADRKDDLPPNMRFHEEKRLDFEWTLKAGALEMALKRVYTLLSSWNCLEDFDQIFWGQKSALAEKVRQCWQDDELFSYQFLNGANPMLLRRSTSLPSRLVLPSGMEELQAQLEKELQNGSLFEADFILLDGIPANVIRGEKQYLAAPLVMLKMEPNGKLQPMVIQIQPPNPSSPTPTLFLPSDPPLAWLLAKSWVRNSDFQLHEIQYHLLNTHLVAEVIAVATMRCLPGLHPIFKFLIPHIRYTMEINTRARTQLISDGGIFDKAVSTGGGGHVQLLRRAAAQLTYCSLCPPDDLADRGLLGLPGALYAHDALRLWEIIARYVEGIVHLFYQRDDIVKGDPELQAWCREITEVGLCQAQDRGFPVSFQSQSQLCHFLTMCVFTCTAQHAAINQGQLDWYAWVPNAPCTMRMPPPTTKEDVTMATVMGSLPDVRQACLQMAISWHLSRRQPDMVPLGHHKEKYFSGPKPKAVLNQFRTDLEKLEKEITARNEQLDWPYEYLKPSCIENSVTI
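Hydroperoxide formation by human 12-lipoxygenase from 40 uM arachidonic acid was followed colorimetrically via ferric-xylenol orange complex, using the 573/405 nm absorbance ratio. Enzyme concentration was 150 nM, with 30 min reaction at room temperature.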
PNC inhibitor: perinucleolar compartment assembly inhibition; PC3M PTB-GFP, PNC prevalence imaging, 16 h; hits give low values; AID 2417; actives 3.1% (n = 140,000); activity change (PNC), negative = inhibition, % at 10 µM;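 active = readout at or below -70, meaning at least 70% loss of cells showing the perinucleolar compartment, a nuclear body marking cancer cells; inconclusive = readout between -30 and a set limit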;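 note: plate controls were DMSO wells for no effect and camptothecin positive control wells for full effect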
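Read-out is percentage of cells bearing a perinucleolar compartment, from automated 20x imaging of fixed, Hoechst-stained PC3M PTB-GFP cells. Cells were seeded 4 h, then exposed 16 h to compound (23 nl of library stock) in duplicate plates.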
ALOX15B inhib: blocks human 15-lipoxygenase 2 activity. O15296. purified 15hLO-2, xylenol orange hydroperoxide absorbance. Potency, µM (series often up to 57.1 µM), without a hit: at the highest dose activity change, negative = inhibition, most hits filed as inhibitors. actives 0.56% (n = 110,000); note: potency is the fitted concentration of half-maximal effect; nearly all actives have a fitted effect of over 60% in size
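Read-out: hydroperoxide product oxidises ferrous iron, measured as xylenol orange complex via the 573-to-405 nm absorbance ratio after 30 min. Reaction: 50 nM enzyme, 15 min compound preincubation, 45 uM arachidonic acid, 90 min RT, Hepes pH 7.5 with Triton X-100.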
* hit, by the source's call; ? = inconclusive; . = no result shown; ! = not active in a repeat; [ ] = dose if it differs, or a comment. Unless noted, calls come from the whole dose curve; as a rule, active = well fitted curve in the direction sought with a large enough effect; inconclusive = small, poorly fitted or top-dose-only effect, or another doubt; inactive = no such curve, though single readings can be large; an effect the other way counts as inactive or inconclusive. Unless noted, % is set by controls: 0 for no effect and ±100 for the full control effect.

SMILES	12-hLO inh	PNC inhibitor	ALOX15B inhib
CC#N	2%	.	-6%
CC(=O)Nc1c(O)n(C)c2ccccc12	-5%	34	-2%
O=C(NC(=S)Nc1ccc(N2CCCCC2)c(Cl)c1)c1ccc2c(c1)OCCO2	?	?	10µM*
CCOC(=O)N1CCC(N2Cc3cccc(C(=O)NCc4ccccn4)c3C2=O)CC1	3%	-12	-5%
CCCCOc1ccc(/C=C/C(=O)OCC(=O)N2CC(=O)Nc3ccccc32)cc1OCC	8%	19	.
Cn1ncc(Br)c1C(=O)N/N=C/c1ccc(OS(=O)(=O)c2ccccc2)cc1	-1%	-80*	.
CCn1c(SCC(=O)Nc2cc(OC)ccc2OC)nnc1C1CCCCC1	-6%	?	-6%
CCOC(=O)c1cc2sccc2n1CC(=O)N1CCCc2ccccc21	-8%	4	-6%
OCCN1CCN(C(c2cccs2)c2ccc3cccnc3c2O)CC1 (stereo unspecified)	14µM*	21	-18%
Cc1c(NC(=O)CSc2nnc3c4ccccc4n(CCc4ccccc4)c3n2)c(=O)n(-c2ccccc2)n1C	3%	-90*	-4%
Cc1ccc(S(=O)(=O)Nc2nc(C)c(NC(=O)OCCCl)s2)cc1	2%	?	-10%
COc1ccc(C(=S)N2CCCC2)cc1C	-2%	23	-7%
COc1ccc(/C=N/NC(=O)C(C)n2cnc3ccccc3c2=O)cc1 (stereo unspecified)	-1%	-119*	.
COc1ccc(/C=C/C(=O)OCC(=O)Nc2ccc(Cl)c(S(=O)(=O)N(C)C)c2)cc1OC	-17%	-110*	.
CC#CCN1c2ccccc2[C@]23C[C@@H](C(=O)OC)N(S(=O)(=O)c4ccc(C)cc4)C2=NC(C(=O)OC)=C(C(=O)OC)[C@H]13	1%[11.4 µM]	.	.
CCCCC/C=C\C[C@@H](O)/C=C/C=C\CCC(=O)O	1%	.	.
OC[C@@H]1O[C@@H](n2cnc3c(NC4CCCCC4)ncnc32)[C@@H](O)[C@H]1O	-6%	.	4%
C[C@]12CCC3c4ccc(O)cc4CCC3[C@@H]1CCC2=O (stereo partly specified)	-3%[25.6 µM]	.	-2%[25.6 µM]
NNC(=O)c1ccc(Cn2cc(Cl)cn2)cc1	0%	22	.
CCC1=NN=C(c2ccc(F)cc2)C(c2c[nH]c3ccccc23)N1O (stereo unspecified)	-7%	-100*	.
COc1ccccc1NC(=O)CN1C(=O)CSC(C)C1=O (stereo unspecified)	1%	-15	.
CCC(c1nnc(SCC(=O)Nc2ccc(C(C)=O)cc2)n1C1CCCCC1)N(C)C (stereo unspecified)	0%	1	.
CCCCOc1cc(C(=O)NCCN(CC)CC)c2ccccc2n1	-7%	-115*!	35%
Cc1ccc(/C=C/C2=C[C@]3(C)C[C@]2(C)[C@H](c2ccc(C)cc2)CC3=O)cc1	1%	.	.
CC1(C)Cc2nc3sc4c(SCC(=O)NCc5ccccc5)ncnc4c3cc2CO1	-2%	-112*	5%
SMILES	12-hLO inh	PNC inhibitor	ALOX15B inhib
CC1(C)C=C(c2ccc(C=O)s2)CC(C)(C)N1C=O	3%	-20	.
O=C(CN1C(=O)C2C3C=CC(C3)C2C1=O)Nc1ccc(S(=O)(=O)N2CCCCC2)cc1 (stereo unspecified)	2%	-15	.
C=C1C(N)CC2CC1C2(C)C (stereo unspecified)	2%	.	-3%
O=C(c1ccc(Br)o1)N1CCN(Cc2ccc3c(c2)OCO3)CC1	-6%	?	-5%
Cc1ccc(/C=C(/C#N)C(=O)NC(=O)Oc2ccccc2)cc1	-3%	-101*	-5%
CCCCCC/C=C1\CC(C(=O)OCC)Oc2ccccc21 (stereo unspecified) (tested in a mixture with another compound)	-4%[0.00818 µM]	.	20%[0.0915 µM]
CC(=O)Nc1cccc(Oc2ccc(-c3noc(C)n3)cc2)c1	-2%	7	1%
CCN(CC)S(=O)(=O)c1ccc(Cl)c(C(=O)NC)c1	0%	4	6%
CC[N+](CC)(CCNC(=O)C(=O)NCC[N+](CC)(CC)Cc1ccccc1Cl)Cc1ccccc1Cl	-4%	.	23%
COC(=O)c1cccc(NC(=O)CSc2nnc(COc3ccccc3)n2C)c1	-5%	-126*	4%
COc1ccccc1NC(=O)Cn1cnc2sc(C(=O)NCc3ccco3)c(C)c2c1=O	-1%	17	3%
COCCn1c(=O)c(-c2cccc(C#N)c2)nc2cnc(N(C)C)nc21	.	.	-2%
Cn1cc(-c2nc3cnc(Oc4ccccc4)nc3n(C3CC3)c2=O)c2ccccc21	.	.	-4%
Cc1ccc(Nc2nnc(SCC(=O)Nc3ccccc3[N+](=O)[O-])s2)cc1	11%	-119*	.
Clc1ccc(OCCCNCc2ccccc2)c(Br)c1	-5%	-89*	78%
CC(C)=CCC/C(C)=C/C=N/NC(=O)c1ccccc1[N+](=O)[O-]	-16%	-10	-2%
COc1ccccc1CNc1nc(-c2ccoc2)nc2ccccc12	.	.	5%
Cc1cccc(Oc2nc(CN3CCOCC3)nc3sc4c(c23)CCCC4)c1	-2%	-104*	.
CNC(=O)Nc1cccc(NC(=O)NC)n1	0%	-10	0%
N#CCC1c2ccccc2CCN1C(=O)Nc1ccc(Cl)cc1 (stereo unspecified)	2%	-81*	3%[11.4 µM]
CCc1cccc(NC(=O)CCCSc2nc3ccccc3[nH]2)c1	-4%	6	.
O=C(NC(=S)Nc1ccc(S(=O)(=O)N2CCCCCC2)cc1)c1cccs1	2%	?	.
CC(=O)Nc1sc2c(c1C(c1ccc(Cl)cc1)N1CCOCC1)CCCC2 (stereo unspecified)	-22%	-106*	7%
N#C/C(=C\c1c[nH]c2ccccc12)c1nnc2n1CCCCC2	-3%	2	.
CC(=O)c1c[nH]c2ccc(C)cc2c1=O	4%	-87*	2%
SMILES	12-hLO inh	PNC inhibitor	ALOX15B inhib
Cc1cccc(N2CCN(CC(=O)Nc3nccs3)CC2)c1C	9%	?	27%
CN1C(=O)CCC1(O)c1ccccc1 (stereo unspecified)	1%	?	-19%
Cc1oc(-c2ccccc2Cl)nc1CSCC(=O)N1CCCC1	4%	-109*	4%
C[C@H]1Cc2c(-c3ccccc3)nc3c(c2CO1)CN(C(=O)C1CCCCC1)CC3	3%[11.4 µM]	.	.
COc1ccc(-n2nc3cc(C)c(N)c(Br)c3n2)cc1	25µM*	?	10µM*
COc1ccccc1NC(=O)CCC(=O)Nc1ccccc1OC	0%	2	2%
CC(C)(C)c1nnc(SCC(=O)c2ccccc2)n(N)c1=O	-16%	-114*	.
COc1cc2[nH]cc(C(=O)NCCc3ccccc3)c(=O)c2cc1OC	-1%	-100*	.
CCCCc1nc2c(c3c1C[C@H](C)OC3)CN(C(=O)Nc1cccc(C#N)c1)CC2	2%[11.4 µM]	.	.
Cc1ccc(S(=O)(=O)N2CCN(c3ccc([N+](=O)[O-])c(NCCN4CCOCC4)c3)CC2)cc1	2%	-83*	.
C=CCOc1ccc2ccccc2c1/C=N/O	-5%	27	-2%
CN(C1CCS(=O)(=O)C1)S(=O)C12CC3CC(CC(C3)C1)C2 (stereo unspecified)	-3%	-100*	.
COc1ccc(OC)c(/C=N\NC(=O)c2ccc(=O)n(C)c2)c1	-4%	-17	.
Clc1ccc(Cl)c(Nc2ccnc(SCc3ccccc3)n2)c1	3%[11.4 µM]	.	10%[11.4 µM]
C=Cn1ccnc1P(=S)(c1ccc2c(c1)c1ccccc1n2CC)c1nccn1C=C	-7%	-23	28%
CC1=C(C(=O)Nc2ccccc2)C(c2ccco2)C(C#N)=C(SCC(=O)Nc2cccc(C)c2C)N1 (stereo unspecified)	-1%	-82*	-3%
CCC(=O)Nc1ccc(OC)cc1OC	-5%	?	0%

Screening data: PubChem, National Center for Advancing Translational Sciences (NCATS)
